F508del corr = F508del CFTR correction, initial screen, CFBE line, single point; AID 720511, 2013; hit rate 0.36% among 350,000; activity (quench increase), % at 7.58 µM; CFBE cells, YFP halide quenching; stimulated with forskolin plus potentiator P3; % fluorescence drop versus neutral controls;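 active = mean added fluorescence quench of at least 8% versus neutral control, with both replicates also reaching 8%; inconclusive = only one of the mean or replicate conditions met; inactive = mean below 8% and not both replicates reaching 8%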;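 also: cells transiently co-express mutant CFTR-F508del with the halide-sensitive YFP; corrector assay measuring rescue of mutant channel to the surface after 24 h compound exposure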
HIV Env fusion = inhibitors of HIV-1 Env-driven cell-cell fusion, primary screen, HeLa-JRFL effector, CEM21 target cells, luciferase | inhibition, % at 12.3 µM | hit rate 1.1% among 360,000 | AID 651610, 2012;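 active = mean replicate inhibition score of at least 50 and every replicate individually at or above 50; inconclusive = only one of the two criteria met; inactive = mean below 50 and not all replicates reaching 50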
MITF act = activators of MITF-driven TRPM1 promoter reporter, primary screen, cell-based, SK-MEL-5, luciferase, single point | AID 588334, 2011 | activation, % at 12.5 µM | SK-MEL-5 TRPM1-promoter luciferase, 24 h; % of positive control, neutral wells = 0 | hit rate 0.75% among 300,000;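 active = mean activation of at least 80% with every replicate also reaching 80%; inconclusive = mean reaches 80% but some replicate falls short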
GSIS activator = GLuc luminescence reporter in INS-1E cells, primary screen for activators of glucose-dependent secretion of insulin; INS-1E GLuc reporter insulin secretion, 2-3 h; activation, % at 16.6 µM; hit rate 0.61% among 370,000;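 active = lowest replicate activation of at least 40%, so every replicate reaches that level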
Wnt bcat act = Wnt/beta-catenin pathway activators, primary screen, cell-based, plate reader, single point. Wnt/beta-catenin reporter cell assay, activator. activation, % at 9.35 µM. hit rate 1.2% among 300,000; in the data active = activation above about 30%, passing the limit was not always enough; inconclusive = no clear call, values can overlap the other calls
Of the large screens only hits and unclear results are named; the others gave an inactive call; ! = a repeat was not active; [ ] = another dose, or the depositor's remark. Shown are actives, neighbours in structure and some others; about 2.7% of the full set was active somewhere.

COc1ccc2c3c(n(C)c2c1)[C@@H](CO)N(C(=O)c1cccnc1)CC31CCN(C)CC1	none (no result: HIV Env fusion, MITF act, Wnt bcat act)
Cc1ccc(C(=O)Nc2ccc(NC(=O)c3ccco3)c(C)c2)cc1	MITF act 91.4
COc1ccc(Cl)cc1C1=NOC2(CCC2)C(=O)N1Cc1ccc(NC(C)=O)cc1	HIV Env fusion 66.8 (no result: MITF act)
COc1ccc(NC(=O)c2sc3nc(C)cc(C)c3c2N)cc1	MITF act 104
Cc1nn(C)cc1NC(=O)C[C@H]1CC[C@@H]2[C@H](COc3ccc(NC(=O)NC(C)C)cc3C(=O)N2C)O1	none (no result: MITF act, Wnt bcat act)
COc1ccc(N2CCN(C(=O)C3CCN(S(=O)(=O)c4ccccc4)CC3)CC2)cc1	none
Cc1ccc(C(=O)OCC(=O)c2ccccc2)cc1	Wnt bcat act 36
O=S(=O)(c1ccccc1F)N1CCCCN2[C@H](CO)[C@H](c3ccc(-c4cccnc4)cc3)[C@H]2C1	none (no result: HIV Env fusion, MITF act, Wnt bcat act)
CCOc1ccc(NS(=O)(=O)c2ccc(C(=O)N(C)CCc3ccc(OC)c(OC)c3)cc2)cc1	HIV Env fusion 88.7
CCCNC(=O)N1C[C@@H]2[C@H](c3ccccc31)[C@H](CO)N2Cc1ccc(OC)cc1	F508del corr 8.2 (no result: HIV Env fusion, MITF act, Wnt bcat act)
Cc1ccc(S(=O)(=O)N(C)C[C@H]2Oc3ccc(NC(=O)Cc4ccccc4)cc3CC(=O)N([C@H](C)CO)C[C@H]2C)cc1	none (no result: MITF act, Wnt bcat act)
COc1ccc(NC(=O)COC(=O)CNS(=O)(=O)c2ccccc2)cc1OC	F508del corr 14
Cc1nnc(NC(=O)c2ccc3ccccc3c2)s1	MITF act 91.8, Wnt bcat act 40.3
COc1ccc(CCNCCC(c2ccccc2)c2ccccc2)cc1OC	none (no result: MITF act)
CCc1cc2c(COC(=O)c3cccc(S(C)(=O)=O)c3)cc(=O)oc2cc1O	GSIS activator 50.1
CCCNC(=O)N(C)C[C@H]1Oc2ncc(C3=CCCC3)cc2C(=O)N([C@H](C)CO)C[C@H]1C	none (no result: MITF act, Wnt bcat act)
CCOC(=O)c1nn(-c2ccc3c(c2)CCN3C(C)=O)cc1O	none (no result: HIV Env fusion)
Fc1ccc(-[n+]2nc(Nc3ccccc3)sc2-c2c(Cl)cccc2Cl)cc1	none
CCCc1ccc(-c2cc(C(=O)NCCc3ccc(S(N)(=O)=O)cc3)c3ccccc3n2)cc1	MITF act 106 (no result: F508del corr, Wnt bcat act)
O=C(NC1CCCCC1)c1cc(-c2cccc(Cl)c2)on1	MITF act 95
COc1ccc2[nH]c3c(NCCCOC(C)C)ncnc3c2c1	Wnt bcat act 31
Cc1ccc(-c2noc(/C=C/c3ccccc3)n2)cc1	none (no result: F508del corr, GSIS activator, Wnt bcat act)
CC(C)(C)c1ccc(S(=O)(=O)N2CC(C(=O)O)Oc3ccc(Cl)cc32)cc1 (stereo unspecified)	GSIS activator 142
COc1ccc(NC(=O)Nc2ccc3c(c2)C(=O)N([C@@H](C)CO)C[C@H](C)[C@H](CN(C)C(=O)c2ccccc2)OCCCC[C@H](C)O3)cc1	HIV Env fusion 56[16.7 µM] (no result: MITF act, Wnt bcat act)
O=C(C1CC1)N1CC[C@@H]2[C@H](CO)Nc3ccc(C4=CCCCC4)cc3[C@@H]21	none (no result: MITF act, Wnt bcat act)
O=C([C@H]1[C@H](CO)[C@H]2Cn3c(ccc(-c4ccc(F)cc4)c3=O)[C@H]2N1Cc1cocn1)N1CCOCC1	none (no result: HIV Env fusion, MITF act, Wnt bcat act)
CCCOC(=O)Nc1ccc(S(=O)(=O)Nc2ncccn2)cc1	GSIS activator 54
CCOC(=O)Cc1csc(NC(=O)c2ccc(OC)c(OC)c2)n1	GSIS activator 55.1 (no result: F508del corr)
CCC1CCC(NC(=O)Nc2cccc(OC)c2)CC1 (stereo unspecified)	MITF act inconclusive, Wnt bcat act 57.2 (no result: F508del corr)
O=C(NNC1=Nc2ccccc2SC1)c1ccc(Cl)cc1	HIV Env fusion 61.2 (no result: MITF act, GSIS activator)
C[C@@H]1CN([C@H](C)CO)C(=O)c2cc(NC(=O)C3CCCCC3)ccc2O[C@@H](C)CCCCO[C@H]1CN(C)Cc1ccc(C(F)(F)F)cc1	HIV Env fusion inconclusive (no result: MITF act, Wnt bcat act)
CCN(C[C@H]1N[C@@](C)(C(=O)OC)[C@H]2C(=O)N(Cc3ccccc3)C(=O)[C@@H]12)C(=O)Nc1ccc(F)cc1	HIV Env fusion 57.2
COc1cccc(-c2ccc(C3[C@@H]4CN(Cc5cccc(F)c5)C[C@H]3N4)cc2)c1 (stereo partly specified)	GSIS activator 754.9! (no result: HIV Env fusion, MITF act, Wnt bcat act)
COc1ccc(/C=N/Nc2ncnc3c2[nH]c2ccccc23)c(OC)c1OC	GSIS activator 68.4 (no result: F508del corr, Wnt bcat act)
COc1ccccc1-c1ccc([C@H]2[C@@H](C#N)N(C(=O)C3CCOCC3)[C@H]2CO)cc1	none (no result: MITF act, Wnt bcat act)
O=C(Nc1nc2ccccc2n1Cc1ccc(Cl)cc1)c1ccco1	GSIS activator 47.5 (no result: F508del corr, HIV Env fusion, Wnt bcat act)
c1ccc2c(c1)Nc1cc3ccccc3cc1S2	Wnt bcat act 38 (no result: MITF act)
Cc1ccc2nc3sc(C(=O)N4CCOCC4)c(N)c3cc2c1	HIV Env fusion 74 (no result: F508del corr, MITF act, GSIS activator)
Cn1c(=O)oc2cc(S(=O)(=O)N3CCCC3)ccc21	HIV Env fusion 62 (no result: MITF act)
COc1ccc(/C=N/n2cnnc2SCCO)cc1OC	none (no result: F508del corr, HIV Env fusion, GSIS activator, Wnt bcat act)
Cc1cc2nc3ccc(=[N+](C)C)cc-3sc2cc1N	none (no result: F508del corr, HIV Env fusion, GSIS activator, Wnt bcat act)
COc1ccc(S(=O)(=O)N[C@@H]2C=C[C@@H](CC(=O)NCCc3ccncc3)O[C@@H]2CO)cc1	none (no result: HIV Env fusion, MITF act, Wnt bcat act)
C[C@H](CO)N1C[C@H](C)[C@H](CN(C)C(=O)NC2CCCCC2)Oc2c(NC(=O)CCCCCC(=O)Nc3ccccc3N)cccc2C1=O	none (no result: F508del corr, HIV Env fusion, MITF act, Wnt bcat act)
Cc1ccc(/C=C2\Sc3ccccc3C2=O)s1	Wnt bcat act 72.4 (no result: F508del corr, GSIS activator)
COc1cc(OC)c(OC)cc1CCC(C)NCCC(c1ccccc1)c1ccccc1 (stereo unspecified)	HIV Env fusion 80.5
C[C@@H]1CN([C@@H](C)CO)C(=O)Cc2cc(NC(=O)Nc3ccc4c(c3)OCO4)ccc2O[C@H]1CN(C)Cc1ccc(-c2ccccc2)cc1	none (no result: MITF act, Wnt bcat act)
Cc1cccc(C)c1N/C=C/c1onc(C)c1[N+](=O)[O-]	none (no result: F508del corr, HIV Env fusion, GSIS activator, Wnt bcat act)
C[C@@H]1CN([C@@H](C)CO)C(=O)c2cccc(NS(=O)(=O)c3cn(C)cn3)c2O[C@@H]1CN(C)S(=O)(=O)c1ccc(Cl)cc1	none (no result: MITF act, Wnt bcat act)
C[C@@H]1CN([C@@H](C)CO)C(=O)Cc2cc(NC(=O)C3CC3)ccc2O[C@H]1CN(C)CC1CCCCC1	none (no result: MITF act, Wnt bcat act)
COc1cccc(C(=O)CSc2nccn2C)c1	none (no result: MITF act)
O=C(N/N=C/c1ccc(OC(=O)c2ccc([N+](=O)[O-])cc2)cc1)c1cccnc1	none
CC(C)CC#Cc1ccc2c(c1)O[C@@H](CN(C)C(=O)C1CCCCC1)[C@@H](C)CN([C@H](C)CO)S2(=O)=O	none (no result: MITF act, Wnt bcat act)
C[C@H]1CN([C@@H](C)CO)C(=O)c2cccc(NS(=O)(=O)c3ccccc3)c2O[C@@H]1CN(C)Cc1ccncc1	none (no result: MITF act, Wnt bcat act)
CO[C@H]1CN(C)C(=O)c2cc(NC(=O)CC(F)(F)F)ccc2OC[C@@H](C)N(C(=O)C2CC2)C[C@H]1C	none (no result: HIV Env fusion, MITF act, Wnt bcat act)
CCC(=O)Nc1nc2cc(OC)ccc2s1	Wnt bcat act 59 (no result: F508del corr, MITF act, GSIS activator)
c1ccc(SCc2cc(-c3ccccc3)no2)cc1	MITF act 94.3 (no result: GSIS activator)
